These results are taken from PubChem BioAssay AID463173 (ICCB-Longwood Screening Facility, Harvard Medical School, 2010).

Hit rate of the full screen: of about 52,000 compounds, about 4,300 (8.3%) were called active. The entries come from a sample that favours actives as a whole. Unmarked numbers belong to inactive results. Cut-off read from the data, not from the text of the source: active = survival mostly below about 52% (no sharp cut-off); inactive = mostly above about 56%.

The subject of this assay is DeltatarO mutant. Briefly: growth inhibition of S. aureus wild type versus tarO mutant, primary screen, teichoic acid synthesis inhibitors, RN4220, OD600 (AID 463173). As to conditions: OD600, 18 h, stronger effect = lower value, screened at 18.75 µg/mL (by protocol).
Regarding `CCC(=O)N1CCc2cc(CNS(=O)(=O)c3ccc(Cl)s3)ccc21`, the survival is 93%. In the case of `COc1ccc(N2CCN(Cc3cc(=O)oc4ccc(OC)cc34)CC2)cc1`, the survival was 86%. Consider `CNC(=O)c1c(NC(=O)/C=C/c2ccccc2)sc2c1CCC2`, for which the survival is 87%. To `CCc1cc2c(cc3c(=O)n(CC(=O)NC4CCC(C)CC4)ncn32)s1` (stereo not given) belongs 91%; to `CCc1ccccc1NC(=O)c1cc(-c2ccc(Cl)s2)nc2ccccc12`, 71%; to `CC1=C(C(=O)Nc2ccccc2)C(c2ccncc2)n2nc(SCc3ccccc3Cl)nc2N1` (stereo not given), 74%.

In the case of `O=C(NCc1ccccc1Cl)c1ccc2oc(=O)n(Cc3ccccc3)c2c1`, the survival was 72%. Regarding `CC(C)C(NS(=O)(=O)c1ccccc1)C(C)C`, the survival was 97%. To `O=C(Nc1ccc(OC(F)(F)F)cc1)C(Cc1ccccc1)NS(=O)(=O)c1cccc2nsnc12` (stereo not given) belongs 49% (active); to `Cc1cc(SCC(=O)NCc2ccc(Cl)cc2)nc(=O)[nH]1`, 86%. To `COc1ccc2c(C)c(CCC(=O)NCc3ccccc3Cl)c(=O)oc2c1C` belongs 63%; to `CCOc1ccc(S(=O)(=O)NCCc2sc3nc(-c4ccc(C)cc4)nn3c2C)cc1`, 109%.

In the case of `CCOC(=O)N1CCN(C(=O)c2c(C)nn(-c3cccc(C)c3)c2-n2cccc2)CC1`, the survival was 20% (active).

Consider `CC1Oc2ccccc2N(CC(=O)NCc2ccccc2)C1=O` (stereo not given), for which the survival was 92%. In the case of `N#Cc1ccc(NC(=O)C2Cc3ccccc3CN2S(=O)(=O)c2ccc(F)cc2)cc1` (stereo not given) it was 54%. To `CCC1CN(C(=O)NCc2cccc(OC)c2)c2cc(Cl)ccc2O1` (stereo not given) belongs 43% (active); to `COC(=O)C1=NN(C(=O)c2cccc(OC)c2)C(C)(O)C1` (stereo not given), 104%. In the case of `COC(=O)c1cc(NC(=O)Cn2nc(-c3ccccc3)c3c(c2=O)CCCC3)cc(C(=O)OC)c1` it was 24% (active); in that of `C=CCc1cccc2cc(C(=O)NCCc3c(C)[nH]c4c(C)cccc34)c(=O)oc12`, 48%.

For `O=C(Nc1nnc(S(=O)(=O)N2CCCc3ccccc32)s1)c1ccc(Cl)cc1`, the survival was 15% (active). In the case of `Cc1ccccc1CSc1nc2cc(C(=O)NC3CCCC3)ccc2c(=O)n1Cc1ccccc1` it was 107%.

Regarding `CCn1cc(C(=O)NCc2ccc(C)cc2)c(=O)c2cc(S(=O)(=O)N(C)C3CCCCC3)ccc21`, the survival is 75%.

As to `Cc1ccc(Nc2c(-c3cccs3)nc3nc(C)cc(C)n23)cc1`, the survival was 15% (active).

For the compound `CCc1ccc2oc(C(=O)Nc3nc(-c4ccccc4)ns3)c(C)c2c1`, the survival is 53%. In the case of `Cc1cccc(N2CCN(c3ncnc4c3nc3n4CCCCC3)CC2)c1C` it was 95%; in that of `O=C(O)c1ccccc1C(=O)Nc1cccnc1`, 89%; in that of `CCOc1ccccc1NC(=O)c1cc(=O)c2ccc(C)cc2o1`, 44% (active). To `Cc1ccccc1Cn1c(=O)n(CCC(=O)NCc2ccco2)c(=O)c2sccc21` belongs 106%; to `CCN(CC)S(=O)(=O)c1nnc(NC(=O)c2ccc(C(C)C)cc2)s1`, 44% (active); to `COc1ccc(C(C)C)cc1S(=O)(=O)NCCc1c(C)[nH]c2ccc(C)cc12`, 84%. Consider `Cc1nc2ccccn2c(=O)c1NC(=O)c1ccc(C(F)(F)F)cc1`, for which the survival is 0% (active). In the case of `O=C(Cc1ccccc1F)N1CCC(c2nc3c(nnn3Cc3ccc(F)cc3)c(=O)[nH]2)CC1` it was 72%; in that of `Cc1ccc(CCNC(=O)C2CCCN(Cc3nc(-c4cccc(Cl)c4)oc3C)C2)cc1` (stereo not given), 25% (active). To `O=C(c1cnc2c(c1)COc1ccc(Cl)cc1-2)c1ccccc1O` belongs 105%. To `CCN(c1ccc(C)cc1)S(=O)(=O)c1nnc(NC(=O)C2CCCCC2)s1` belongs 109%.

Regarding `Cc1ccc2sc(N3CCN(C(=O)CCS(=O)(=O)c4ccc(Cl)cc4)CC3)nc2c1C`, the survival was 64%. In the case of `Cn1c(=O)n(C)c2cc(NC(=O)C(F)(F)F)ccc21` it was 94%; in that of `O=C(CCCn1c(=O)c2sccc2n(Cc2cccc(Cl)c2)c1=O)NCc1ccc2c(c1)OCO2`, 64%; in that of `COc1cccc(-c2nc(S(=O)(=O)c3ccccc3)c(NCc3ccccc3)o2)c1`, 61%. In the case of `Cn1nnc2c(N3CCN(c4ccc(F)cc4)CC3)ncnc21` it was 99%; in that of `COc1ccc(OC)c(NC(=O)CN(c2ccccc2OC)S(=O)(=O)c2ccc(C)cc2)c1`, 54%; in that of `COc1ccc(/C=C\c2onc(C)c2S(=O)(=O)N2CCC(C(=O)Nc3cccc(OC)c3)CC2)cc1`, 97%. In the case of `Cc1cc(OCC(=O)NC(Cc2c[nH]c3ccccc23)C(=O)O)ccc1Cl` (stereo not given), the survival is 53%. In the case of `CCOC(=O)c1c(S(=O)(=O)N2CCN(c3cccc(C(F)(F)F)c3)CC2)c(C)n(C)c1C` it was 116%.

With `Cn1cc(C(=O)N2CCN(c3cccc(Cl)c3)CC2)c(=O)c2cc(S(=O)(=O)N3CCCC3)ccc21`, the survival is 128%. As for `COc1ccccc1NC(=O)Cn1c(=O)n(Cc2ccc3c(c2)OCO3)c(=O)c2oc3ccccc3c21`, the survival is 77%. `Cc1ccc(NC(=O)Cc2ccc(NC(=O)N3CCCCc4ccccc43)cc2)cc1Cl`: the survival was 93%. In the case of `Cc1ccc(-n2ncc3c(NCCc4ccccc4)ncnc32)cc1Cl` it was 65%; in that of `COc1ccc(C)cc1NC(=O)C1CCC(CNS(=O)(=O)c2ccc3c(c2)CCCC(=O)N3)CC1` (stereo not given), 67%; in that of `CS(=O)(=O)N1CCc2cc(C(=O)N3CCN(c4cccc(Cl)c4)CC3)ccc21`, 49%. As for `CCN(CC)C(=O)Cn1ncc2c([nH]c3ccccc32)c1=O`, the survival was 118%. Regarding `CCN(CC)C(=O)c1ccccc1NC(=O)c1ccccc1`, the survival is 92%. To `CN(Cc1ccccc1)Cn1[nH]c(=O)ccc1=O` belongs 110%; to `CNC(=O)C1c2ccccc2Oc2ccccc21`, 91%; to `O=C(Cn1c(=O)oc2cc(Cl)ccc21)Nc1cccc(C(F)(F)F)c1`, 89%.

Regarding `Cc1sc2c(c1C)c(=O)n(CCc1ccccc1)c(=O)n2Cc1ccc(C(C)(C)C)cc1`, the survival is 87%.

On to `CCCNc1ccc(-c2nc(-c3ccccn3)no2)cc1[N+](=O)[O-]`, for which the survival is 111%. On to `COc1ccccc1N1CCN(C(=O)CSc2n[nH]c(-c3ccccc3)n2)CC1`, for which the survival was 88%.

In the case of `COc1cccc(C(=O)n2nc(-c3cccnc3)nc2NCc2ccc(F)cc2)c1`, the survival was 71%. In the case of `COc1ccc(C(=O)c2sc3nc(-c4ccc(C)cc4)cc(C(F)(F)F)c3c2N)cc1` it was 134%; in that of `CCOC(=O)c1ccc(CN(Cc2ccc(F)cc2)S(=O)(=O)c2ccc(F)cc2)cc1`, 87%; in that of `O=C(COCc1cc(-c2ccco2)on1)Nc1ccc(OC(F)(F)F)cc1`, 92%.

Take `CCCCc1ccc(NC(=O)CSc2nnc3[nH]c(=O)cc(C)n23)cc1`: the survival was 95%.

With `Cc1cccc(C)c1NC(=O)C(NS(=O)(=O)c1cccs1)c1ccccc1` (stereo not given), the survival was 56%. In the case of `CCOc1ccc(NC(=O)CCS(=O)(=O)c2ccc3c(c2)n(C)c(=O)c(=O)n3C)cc1`, the survival is 87%. To `CC1=C(C(=O)OCC2CCCCC2)C(c2cccc(F)c2F)CC(=O)N1` (stereo not given) belongs 95%; to `Cc1ccc(CNC(=O)c2ccc3oc(=O)n(Cc4ccccc4)c3c2)cc1`, 64%; to `CCc1nnc(SCc2c(F)cccc2Cl)c2cc3sccc3n12`, 94%. Consider `Cc1cc(C)cc(NC(=O)N2CCN(c3cc(-c4noc(C)n4)ccc3C)CC2)c1`, for which the survival was 87%. To `COc1ccc(-n2c(CCC(=O)O)ccc2-c2ccccc2)c(OC)c1` belongs 47% (active).

For `COc1ccc(S(=O)(=O)NCCc2nnc3ccc(SCC(=O)Nc4ccc(C(F)(F)F)cc4)nn23)cc1`, the survival is 81%.

Turning to `Cc1sc2nc(CN(C(=O)c3cccs3)C3CCCC3)[nH]c(=O)c2c1C`, the survival was 80%. To `Cc1ccccc1OC(=O)c1snnc1C` belongs 90%. For the compound `CCN1CCN(Cc2c(O)ccc3c(=O)c(Oc4ccccc4C(C)C)c(C(F)(F)F)oc23)CC1`, the survival was 51% (active). To `CC(C)Oc1cccc(C(=O)Nc2ccc(-c3nc4cc(Cl)cc(Cl)c4o3)cc2)c1` belongs 55%; to `CCOc1ccc(CCNc2ncnc3onc(-c4ccc(Cl)cc4)c23)cc1`, 76%. To `COc1cccc(-c2nc(SCC(=O)Nc3ccc4c(c3)OCO4)c(-c3ccccc3)[nH]2)c1` belongs 31% (active). To `Cc1ccc(-c2nc3cc(Cl)ccc3o2)cc1NC(=O)c1cc2ccccc2o1` belongs 43% (active).

As to `Cc1cc(N2CCN(C)CC2)nc2ccc(NC(=O)Nc3ccc(F)cc3F)cc12`, the survival is 73%.

Regarding `CN1CCN(Cc2nnnn2CC2CCCO2)CC1` (stereo not given), the survival is 95%. For `COc1ccccc1-c1nnc(SCC(=O)OC(C)C)n1-c1ccccc1`, the survival was 92%. In the case of `Cc1ccc(C(C(=O)NC2CCCCC2)N(C(=O)Cc2c[nH]c3ccccc23)C2CC2)o1` (stereo not given) it was 94%; in that of `Cc1ccsc1CN1CCc2nc(Nc3ccccc3)ncc2C1`, 61%; in that of `CCOc1cccc2cc(-c3nc4sc(C(=O)Nc5ccc(C)cc5)c(C)c4c(=O)[nH]3)c(=O)oc12`, 51%. To `CCc1ccc(C(=O)CC2(O)C(=O)N(Cc3ccc(C)cc3)c3ccccc32)cc1` (stereo not given) belongs 57%.

`O=C(Cn1c(=O)n(Cc2ccc3c(c2)OCO3)c(=O)c2ccc(C(=O)NC3CCCCC3)cc21)Nc1ccccc1F`: the survival is 76%. To `COc1cccc(Nc2nc3ccccc3c3nncn23)c1` belongs 89%. To `CCc1ccc(OCCCSc2nc(-c3ccc(C(C)(C)C)cc3)nc3cc(=O)[nH]n23)cc1` belongs 80%. In the case of `COc1ccc2c(c1)c1c(c(=O)n(Cc3ccccc3)c(=O)n1Cc1cccc(Cl)c1)n2C` it was 82%.

Turning to `O=C1CC(c2nnc(Cc3c(F)cccc3Cl)o2)CN1c1ccccc1` (stereo not given), the survival was 129%.
